Unmarked numbers belong to inactive results. Results filed as inconclusive are left out. The source made the active and inactive calls. Unless noted, the call rests on the fitted dose curve; in most records, active means well fitted curve in either direction with a large enough effect (not every such curve was filed as active); inconclusive means small, poorly fitted or top-dose-only effect, or another doubt; inactive means flat fitted curve, though single readings scatter.
Experiments:
[1] = target: Lysosomal acid glucosylceramidase (Homo sapiens) (UniProt P04062); assay: Glucocerebrosidase-p2 (AID 348; in the data active means potency below about 10 µM; further: potency means the concentration at half of the fitted maximal effect); conditions: purified GBA, blue fluorogenic substrate, 40 min
Outline: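 Normal human glucocerebrosidase (0.2 nM) with blue fluorogenic substrate (80 uM final) in citrate/phosphate pH 5.9 with 10mM sodium taurocholate, 0.01% tween-20; 40 min RT, NaOH/glycine stop; fluorescence Ex 365/Em 440; AC50 from a titration from 0.6 nM upwards.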

[2] = AP1 Signaling Pathway (AID 357); conditions: ME-180 AP-1-bla reporter, EGF-induced, beta-lactamase ratio, 5 h; at 7.69 µM (top of the series) unless noted;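 further: ME-180 reporter cells stimulated with EGF at its EC50 level; on the % scale 0 is the no-effect control and ±100 the full control effect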
Outline: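 AP-1-bla ME-180 cells, Opti-MEM + 0.5% dialyzed FBS, plated overnight 37 °C. Cpd titration + EC50 EGF, 5 h 37 °C. CCF4 2.5 h RT; ex 405, em 460/530 ratio → %activity, AC50.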

[3] = target: Cytochrome P450 1A2 (Homo sapiens) (UniProt P05177); assay: p450-cyp1a2 (AID 410; calls by dose curve; further: potency means the concentration at half of the fitted maximal effect;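 on activity change, negative = inhibition: -100% = full effect of reference inhibitor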); conditions: recombinant CYP1A2, luciferin-ME demethylation, luminescence; series mostly up to 11.4 µM
Outline: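 Luminescent demethylation readout: Luciferin-ME (100uM, equal to Km) turned over by 20nM CYP1A2 for 60 min at room temperature after NADPH regeneration addition, following 10 min compound preincubation. Normalization used 57 uM furafylline as full inhibition.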

[4] = NFAT Signaling Pathway (AID 444); conditions: Jurkat NFAT-bla M1, carbachol, beta-lactamase ratio, 5 h; at 7.69 µM (top of the series) unless noted;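 further: carbachol stimulus at about its EC50 of 1 µM final; on the % scale 0 is the no-effect control and ±100 the full control effect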
Outline: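 Read-out: CCF4 FRET ratio (460 nm/530 nm) after 1 h RT dye loading, used for %activity and AC50 from titration series. Cells: Jurkat NFAT-β-lactamase/M1 line, treated with compound plus 1 uM carbachol for 5 h, 37 °C.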

[5] = Stat Signaling Pathway (AID 446); conditions: ME-180 SIE beta-lactamase reporter, IL-6 stimulated, 5 h; at 7.69 µM (top of the series) unless noted;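 further: ME-180 cervical cancer cells given 40 pM IL-6 alongside compound; SIE-controlled beta-lactamase reporter measured as 460/530 nm FRET emission ratio; on the % scale 0 is the no-effect control and ±100 the full control effect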
Outline: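 Emission at 460 and 530 nm (excitation 405 nm) reports SIE-controlled beta-lactamase in ME-180 cells. Cells received compound with 40 pM IL-6 for 5 hrs at 37 C; data scaled between 300 pM IL-6 and 125 nM JAK-inhibitor controls.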

[6] = target: Glucocorticoid receptor (Homo sapiens) (UniProt P04150); assay: GR-GFP Redistribution (AID 450;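 active means compounds whose dose series gives a full or clear partial fitted curve of increased nuclear translocation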; further: potency means the concentration at half of the fitted maximal effect); conditions: U2OS GR-GFP nuclear translocation, laser cytometry, 2 h
[7] = target: Glucocorticoid receptor (Homo sapiens) (UniProt P04150); assay: GR-EFC Redistribution (AID 451; calls by dose curve; further: potency means the concentration at half of the fitted maximal effect); conditions: CHO-K1 GR-EFC translocation, beta-gal luminescence, 2 h
Outline: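 Translocation of GR-ED fusion to nuclear EA restores b-gal, read by luminescence after 1 h room-temperature detection. Engineered CHO-K1 biosensor cells, 1,000/well, exposed 2 h at 37 C to titrations up to 46 uM final.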

[8] = target: Mitogen-activated protein kinase 10 (Mus musculus) (UniProt Q61831); assay: JNK3 AlphaScreen Assay (AID 530); conditions: JNK3 lysate, c-Jun phosphorylation; series mostly up to 11.4 µM;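 further: kinase came from lysate of stimulated human HepG2 cells; signal reports phosphorylation of biotinylated GST-cJun 1-79 at Ser73 with 10 µM ATP; on the % scale 0 is the no-effect control and ±100 the full control effect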
Outline: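 qHTS titrations with 15 min compound pre-incubation before adding ATP (10 uM final). Read-out: AlphaScreen of Ser73-phosphorylated biotin-GST-cJun using HepG2 lysate JNK3 activated by IL-1β and TNFα.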

[9] = target: 3',5'-cyclic-AMP phosphodiesterase 4B (Homo sapiens) (UniProt Q07343); assay: qHTS Assay for Inhibitors of PDE-IV (AID 607; active means well fitted activation curve with a large enough effect in the main read-out, with a control signal flat, not every such curve was filed as active; further: % of control where 0% means no effect); conditions: HEK293 ACTOne CNG channel cells, membrane potential fluorescence; series mostly up to 22.9 µM
Outline: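 The readout is membrane depolarisation from a cAMP-sensing CNG channel, detected with a potential dye at ex 535/em 590. Cells were HEK293-derived (endogenous PDE-IV) at 1000 cells/well, titrated up to 22.9 uM final.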

[10] = target: Cytochrome P450 3A4 (Homo sapiens) (UniProt P08684); assay: qHTS Assay for Activators of Cytochrome P450 3A4 (AID 885; active means well fitted curve in the direction sought with a large enough effect; an effect the other way counts as inactive or inconclusive; further: nearly all actives have a fitted effect of over 65% in size); conditions: recombinant CYP3A4, Luciferin-PPXE luminescence, 60 min; series mostly up to 11.4 µM
Outline: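 Activators are scored by enhanced luminescence from CYP3A4 conversion of luciferin-PPXE (25uM, equal to KM) to luciferin, after 60 min at RT with an NADPH-regenerating system.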

[11] = target: Cytochrome P450 2C19 (Homo sapiens) (UniProt P33261); assay: qHTS Assay for Inhibitors and Substrates of Cytochrome P450 2C19 (AID 899; active means well fitted curve in the direction sought with a large enough effect; an effect the other way counts as inactive or inconclusive; further: potency means the concentration at half of the fitted maximal effect; nearly all actives have a fitted effect of over 60% in size); conditions: recombinant CYP2C19, luciferin-H EGE luminescence; series mostly up to 11.4 µM
Outline: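 5nM enzyme + 10uM Luciferin-H EGE (=KM), 50mM KPO4; cpd pin-transferred, 10 min 37C; NADPH regen, 60 min 37C; stopped w/ luciferin detection reagent, 20 min; luminescence. Normalized to 57uM ketoconazole (AC100).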

[12] = qHTS Assay for Identification of Small Molecule Agonists for Hypoxia Response Element Signaling Pathway (AID 914; active means well fitted activation curve with a large enough effect in the signal ratio, with a control signal flat, not every such curve was filed as active; the % refers to the signal ratio; further: % of control where 0% means no effect); conditions: ME-180 (cervical carcinoma) HRE-bla reporter, beta-lactamase ratio, CoCl2, 17 h; activation: hits give high values
Outline: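 AC50 values come from titration-series %Activity, taken as the 460/530nm ratio of CCF4 fluorescence (excitation 405nm). CellSensor HRE-bla ME-180 cells were treated 17 hours at 37 C with compound plus an EC50 level of CoCl2.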

[13] = target: Cytochrome P450 2D6 (Homo sapiens) (UniProt P10635); assay: qHTS Assay for Inhibitors and Substrates of Cytochrome P450 2D6 (AID 891; active means well fitted curve in the direction sought with a large enough effect; an effect the other way counts as inactive or inconclusive;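 further: luciferin methyl ether substrate demethylated by CYP2D6 with NADPH regeneration; on the % scale 0 is the no-effect control and ±100 the full control effect; nearly all actives have a fitted effect of over 60% in size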); conditions: recombinant CYP2D6, luciferin-ME EGE luminescence; series mostly up to 11.4 µM
Outline: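 Luminescent read-out of luciferin formed by 5 nM human CYP2D6 demethylating 30 uM Luciferin-ME EGE (Km level) over 60 min at room temperature after NADPH regeneration addition. Data normalized to full inhibition by 1.43 uM quinidine.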

Chain of 3',5'-cyclic-AMP phosphodiesterase 4B (Homo sapiens) (Q07343 whole entry, looked up): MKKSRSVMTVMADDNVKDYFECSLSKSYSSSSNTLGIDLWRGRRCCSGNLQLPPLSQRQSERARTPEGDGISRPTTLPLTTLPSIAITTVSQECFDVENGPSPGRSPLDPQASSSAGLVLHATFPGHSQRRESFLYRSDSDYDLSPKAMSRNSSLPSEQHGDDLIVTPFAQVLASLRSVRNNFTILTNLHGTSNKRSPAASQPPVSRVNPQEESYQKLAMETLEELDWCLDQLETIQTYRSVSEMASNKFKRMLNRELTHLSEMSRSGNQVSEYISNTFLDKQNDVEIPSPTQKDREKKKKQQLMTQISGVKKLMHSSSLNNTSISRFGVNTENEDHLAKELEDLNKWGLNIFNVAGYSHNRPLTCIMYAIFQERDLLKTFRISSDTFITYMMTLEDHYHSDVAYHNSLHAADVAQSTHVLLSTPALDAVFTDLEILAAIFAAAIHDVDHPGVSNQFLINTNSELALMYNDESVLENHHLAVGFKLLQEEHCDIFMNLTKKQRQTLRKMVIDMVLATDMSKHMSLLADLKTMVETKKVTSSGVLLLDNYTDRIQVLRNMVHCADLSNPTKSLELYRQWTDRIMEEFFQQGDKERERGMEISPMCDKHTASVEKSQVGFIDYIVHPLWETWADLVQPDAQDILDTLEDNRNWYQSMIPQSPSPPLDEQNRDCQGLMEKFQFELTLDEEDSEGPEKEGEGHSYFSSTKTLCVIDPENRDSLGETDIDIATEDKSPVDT
Chain of Cytochrome P450 1A2 (Homo sapiens) (P05177 whole entry, looked up): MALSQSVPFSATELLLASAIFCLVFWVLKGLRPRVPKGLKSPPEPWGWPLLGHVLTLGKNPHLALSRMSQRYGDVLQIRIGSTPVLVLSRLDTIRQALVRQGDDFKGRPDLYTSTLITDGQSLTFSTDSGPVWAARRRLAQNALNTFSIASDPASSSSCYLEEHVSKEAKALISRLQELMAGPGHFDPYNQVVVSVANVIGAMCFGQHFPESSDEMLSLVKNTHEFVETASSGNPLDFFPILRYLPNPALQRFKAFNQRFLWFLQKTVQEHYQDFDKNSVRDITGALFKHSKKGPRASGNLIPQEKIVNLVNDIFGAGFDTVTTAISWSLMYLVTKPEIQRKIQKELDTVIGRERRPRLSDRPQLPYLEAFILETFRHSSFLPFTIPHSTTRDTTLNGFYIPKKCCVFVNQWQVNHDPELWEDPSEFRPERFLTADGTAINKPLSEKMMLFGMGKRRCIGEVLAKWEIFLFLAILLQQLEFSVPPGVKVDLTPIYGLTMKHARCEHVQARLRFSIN
Chain of Cytochrome P450 3A4 (Homo sapiens) (P08684 whole entry, looked up): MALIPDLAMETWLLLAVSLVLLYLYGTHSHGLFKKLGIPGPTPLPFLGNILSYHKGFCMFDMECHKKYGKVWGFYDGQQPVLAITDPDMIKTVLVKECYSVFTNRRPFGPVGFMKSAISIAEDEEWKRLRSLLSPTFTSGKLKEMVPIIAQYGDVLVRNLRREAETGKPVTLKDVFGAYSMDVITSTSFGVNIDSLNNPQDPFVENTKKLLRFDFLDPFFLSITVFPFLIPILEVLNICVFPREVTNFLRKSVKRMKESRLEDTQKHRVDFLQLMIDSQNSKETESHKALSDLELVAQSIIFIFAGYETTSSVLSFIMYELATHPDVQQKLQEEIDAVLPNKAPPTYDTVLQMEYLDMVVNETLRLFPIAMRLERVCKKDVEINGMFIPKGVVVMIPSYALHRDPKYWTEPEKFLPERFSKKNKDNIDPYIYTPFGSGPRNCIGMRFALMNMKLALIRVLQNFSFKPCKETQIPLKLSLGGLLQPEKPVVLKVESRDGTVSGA
Chain of Glucocorticoid receptor (Homo sapiens) (P04150 whole entry, looked up, the tested form may be a part): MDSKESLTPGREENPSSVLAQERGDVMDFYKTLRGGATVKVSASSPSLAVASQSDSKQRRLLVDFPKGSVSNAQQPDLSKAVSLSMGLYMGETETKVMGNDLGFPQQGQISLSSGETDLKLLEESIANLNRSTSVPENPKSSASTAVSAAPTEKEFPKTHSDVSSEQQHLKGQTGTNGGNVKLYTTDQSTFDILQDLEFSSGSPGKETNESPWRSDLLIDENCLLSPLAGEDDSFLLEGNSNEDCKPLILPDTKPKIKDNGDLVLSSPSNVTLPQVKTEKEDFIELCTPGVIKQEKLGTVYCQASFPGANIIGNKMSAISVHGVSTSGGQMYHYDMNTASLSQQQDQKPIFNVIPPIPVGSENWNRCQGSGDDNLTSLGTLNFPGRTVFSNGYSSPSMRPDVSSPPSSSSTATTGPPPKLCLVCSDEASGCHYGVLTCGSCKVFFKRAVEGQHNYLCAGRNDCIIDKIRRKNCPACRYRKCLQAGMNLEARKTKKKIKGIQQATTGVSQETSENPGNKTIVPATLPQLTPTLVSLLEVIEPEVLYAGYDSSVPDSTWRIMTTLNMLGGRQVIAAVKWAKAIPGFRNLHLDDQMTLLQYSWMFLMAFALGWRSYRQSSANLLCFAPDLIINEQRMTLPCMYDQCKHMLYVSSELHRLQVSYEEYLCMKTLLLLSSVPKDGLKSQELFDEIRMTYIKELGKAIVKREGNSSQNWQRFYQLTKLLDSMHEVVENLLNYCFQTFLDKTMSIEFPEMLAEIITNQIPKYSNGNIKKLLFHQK
Chain of Lysosomal acid glucosylceramidase (Homo sapiens) (P04062 whole entry, looked up): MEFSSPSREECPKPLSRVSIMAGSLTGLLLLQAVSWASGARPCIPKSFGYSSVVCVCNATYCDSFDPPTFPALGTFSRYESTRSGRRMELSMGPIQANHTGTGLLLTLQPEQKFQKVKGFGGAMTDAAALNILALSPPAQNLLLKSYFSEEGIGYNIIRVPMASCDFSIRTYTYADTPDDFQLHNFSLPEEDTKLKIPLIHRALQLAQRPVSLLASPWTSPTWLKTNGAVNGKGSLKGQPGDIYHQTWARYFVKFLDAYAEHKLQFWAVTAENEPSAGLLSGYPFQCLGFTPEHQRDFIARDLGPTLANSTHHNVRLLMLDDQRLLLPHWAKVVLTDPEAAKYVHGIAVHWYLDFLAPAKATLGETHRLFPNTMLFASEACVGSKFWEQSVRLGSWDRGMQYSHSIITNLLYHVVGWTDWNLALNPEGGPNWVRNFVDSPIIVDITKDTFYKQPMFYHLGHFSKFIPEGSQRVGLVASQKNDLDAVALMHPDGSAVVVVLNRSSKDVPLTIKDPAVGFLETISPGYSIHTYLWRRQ
Chain of Cytochrome P450 2D6 (Homo sapiens) (P10635 whole entry, looked up): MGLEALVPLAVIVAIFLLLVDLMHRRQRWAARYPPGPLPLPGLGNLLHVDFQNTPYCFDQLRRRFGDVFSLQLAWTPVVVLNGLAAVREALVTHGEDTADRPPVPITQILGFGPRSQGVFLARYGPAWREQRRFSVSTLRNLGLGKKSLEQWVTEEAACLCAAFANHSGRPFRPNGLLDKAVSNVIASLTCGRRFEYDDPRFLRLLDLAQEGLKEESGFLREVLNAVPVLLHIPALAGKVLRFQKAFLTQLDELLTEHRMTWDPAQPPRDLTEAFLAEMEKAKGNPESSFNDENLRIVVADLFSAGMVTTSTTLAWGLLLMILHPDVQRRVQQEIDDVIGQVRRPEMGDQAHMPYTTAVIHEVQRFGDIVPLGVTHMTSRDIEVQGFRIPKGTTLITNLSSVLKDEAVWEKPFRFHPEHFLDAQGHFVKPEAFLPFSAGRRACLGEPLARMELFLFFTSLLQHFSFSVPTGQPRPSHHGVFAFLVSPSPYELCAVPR
Chain of Cytochrome P450 2C19 (Homo sapiens) (P33261 whole entry, looked up): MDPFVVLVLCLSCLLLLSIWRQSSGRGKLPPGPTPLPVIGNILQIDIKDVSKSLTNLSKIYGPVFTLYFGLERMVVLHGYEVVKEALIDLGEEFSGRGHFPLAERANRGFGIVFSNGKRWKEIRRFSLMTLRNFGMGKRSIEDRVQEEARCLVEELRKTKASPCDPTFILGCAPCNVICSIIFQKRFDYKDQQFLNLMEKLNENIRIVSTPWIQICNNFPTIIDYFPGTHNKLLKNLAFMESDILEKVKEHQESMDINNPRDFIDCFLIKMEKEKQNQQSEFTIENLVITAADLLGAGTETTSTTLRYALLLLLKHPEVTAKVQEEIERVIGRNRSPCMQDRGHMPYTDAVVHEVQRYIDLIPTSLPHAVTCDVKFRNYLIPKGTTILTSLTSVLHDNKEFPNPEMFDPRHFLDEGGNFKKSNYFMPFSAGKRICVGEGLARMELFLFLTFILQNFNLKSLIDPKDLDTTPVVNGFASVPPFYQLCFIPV

SMILES | Potency [1] [µM] | activity change, negative = inhibition [2] [%] | Potency [3] | activity change, negative = inhibition [4] [%] | activity, negative = inhibition [5] [%] | Potency [6] [µM] | Potency [7] [µM] | Potency [8] | Potency [9] | Potency [10] | Potency [11] | activity change, negative = inhibition [3] | activation [12] [%] | Potency [13]
COc1cccc2[nH]c(-c3ccccn3)nc12 | > 11.4 | -2.26 | 0.794 µM (active) | 1.67 | 4.98 | > 46 | > 9.22 | inactive | inactive | inactive | 2.51 µM (active) |  |  | 
CN1CCN(c2ccncc2S(=O)(=O)N2CCN(C)CC2)CC1 | > 11.4 | 5.65 |  | -16.5 | 8.15 | > 46 | > 9.22 | inactive | inactive | inactive |  | -7.4% [at 2.29 µM] | 7.59 | 
O=C(O)c1cc(-c2ccncc2)nc2ccccc12 | > 11.4 | 3.07 | inactive | -5.13 | -5.62 | > 46 | > 9.22 | inactive | inactive | inactive |  |  |  | 
O=C(O)c1cc2ccccc2c(S(=O)(=O)O)c1O | > 11.4 | 2.94 | inactive | 7.56 | 3.56 | > 46 | > 9.22 | inactive | inactive |  |  |  |  | inactive
OCCN(CO)CO | > 11.4 | 6.19 | inactive | 13.5 | 7.15 | > 46 | > 9.22 | inactive | inactive |  |  |  |  | inactive

Source: PubChem BioAssay (NCATS)
